PubChem BioAssay AID1259336 (Sattelle Laboratory, UCL Respiratory, Division of Medicine, …, 2017)

assay: anthelmintic activity against nematode growth – whole organism, log2 fold change (AID 1259336);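 further: growth scored by imaging after five days at 20 °C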; conditions: C. elegans growth, anthelmintic screen; hits give low values; in the data active means log2 fold change growth below about -1.8; inactive means the rest

log2 fold change growth, inactive:
Cc1cccc(-c2nc(Nc3ccncn3)c3sccc3n2)n1 0.438, CCS(=O)(=O)N(Cc1ccco1)Cc1cc2ccc(C)cc2[nH]c1=O 0.443, c1ccc(-c2[nH]c3ccccc3c2[C@@H](c2ccccn2)N2CCCC2)cc1 -0.0251, CCC(=O)Nc1ccccc1C(=O)Nc1ccccn1 0.194, c1ccc(-c2nc(NC3CCCCC3)cc(C3CC3)n2)nc1 -0.0356, CC[C@@H]([C@H](C)O)n1ncn(-c2ccc(N3CCN(c4ccc(OC[C@@H]5CO[C@@](Cn6cncn6)(c6ccc(F)cc6F)C5)cc4)CC3)cc2)c1=O -1.34, CC(C)(CN)c1nc(-c2ccc(Cl)c(O)c2)c(-c2ccnc(N)n2)[nH]1 -0.414, Nc1nccc2ccc(Oc3ccncc3)cc12 0.145, COc1ccc(C(=N)N)cc1-c1cn(-c2ccc(C(=N)N)cc2)nn1 -0.0296, Cc1cc(C)c2cc(C(=O)NC3CCCCCCC3)[nH]c2c1 -0.0221, CC1=Nc2ccc(Cl)cc2[C@H](c2ccccc2)N1CCNC(=O)CN(C)C 0.44, Cc1cc(OCC(=O)Nc2ccc(C(C)C)cc2)n(C)c(=O)c1C#N 0.363, COc1ccc2nccc(NC(=O)C3CCN(CCc4ccc(Cl)cc4)CC3)c2n1 0.423, Cc1nc(-c2ccccn2)nc(N2CC[C@H](Cc3ccccc3)C2)c1Cl -1.52, COc1cccc(-n2nnnc2S(C)(=O)=O)c1 0.157, O=C(Nc1nc(-c2ccccn2)cs1)c1cncn1-c1ccccc1 -0.307, CCc1nc2ccccc2n1C[C@H](O)COc1cc(C)ccc1Cl 0.0644, O=C1[C@@H](Oc2ccccc2)[C@@H](c2ccc(Cl)cc2)N1CCn1cnc2c(NCc3ccccc3)ncnc21 -0.167, CCCCCCCCCCCCCCCCOP(=O)([O-])OCC[N+](C)(C)C 0.528, COc1cc(CN2CCC3(C=Cc4ccccc43)CC2)cc2c1OCO2 -0.677, COc1ccc(N(CCc2cccc(C)n2)C(C)=O)cc1 0.0749, Cc1cc(C)cc(COc2ccc3c(C)c(CCC(=O)O)c(=O)oc3c2C)c1 -0.0961, COc1cc(NC(=O)Cc2nn(C)c(=O)c3ccccc23)ccc1Cl 0.419, Cc1cc(=O)[nH]c(-n2nc(C)cc2C)n1 0.36, CCCCN(CCCC)c1c(C#N)cc(S(=O)(=O)Nc2ccccc2)cc1C#N -0.631, O=C(Nc1nnc(-c2ccc(Cl)s2)o1)c1ccc(Cl)s1 0.518, Cc1ccc2[nH]c3c(NCCN(C)C)ncnc3c2c1 0.351, CN1CCN(c2nccc3[nH]c(-c4ccc(F)c(F)c4)nc23)CC1 -0.373, Cc1cnc(N2CCN[C@@H](Cc3ccccc3)C2)nc1Oc1ccc(-n2ccnc2)cc1 0.245, CCN(CC)S(=O)(=O)c1ccc(C(=O)Nc2cc(C)nn2-c2nc(C)c(C)c(=O)[nH]2)cc1 0.269, Cn1ccnc1CNCCS(=O)(=O)c1cccc(Nc2ccc(-c3cccc(F)c3)cn2)c1 0.155, COc1cc2ncnc(NC3CCN(Cc4ccccc4)CC3)c2cc1OC -0.116, COc1cccc(-c2cc3c(Nc4cccnc4)nccc3[nH]2)c1 0.319, CC[C@H](CO)NCCN[C@H](CC)CO -0.0318, NCCC[C@@](N)(C(=O)O)C(F)F 0.109, CCOc1ccc(-c2nc(NC(=O)CS(=O)(=O)c3ccccc3)sc2C)cc1 -1.31, O=C(N[C@H]1CCN(c2ccnc3ccccc23)C1)c1cccc(C(F)(F)F)c1 0.541, Cc1ccc2nc(C)c(-c3ccn(Cc4ccccc4)n3)n2c1 0.192
